# Experimental data taken from PubChem BioAssay (NCATS).
# For some of these results: Results with a measured potency or affinity are listed apart. Calls of active or inactive are those of the source.
# Legend:
# [1] = Ebola virus entry assay, green fluorescence channel
# [2] = Ebola virus entry assay, blue channel fluorescence
# [3] = Ebola virus entry assay, green fluorescence channel; remark: listed apart in the source
# [4] = Ebola virus entry assay, ratio channel readout
# [5] = Ebola virus entry assay, blue channel fluorescence; remark: listed apart in the source
# [6] = Ebola virus entry assay, ratio channel
# [7] = Ebola virus entry assay, green channel fluorescence
# [8] = qHTS profiling of the MIPE4 collection as inhibitors of Plasmodium falciparum (3D7) proliferation (AID 743344);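 note: scaled between DMSO vehicle wells and 0.29 µM artemisinin as full inhibition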; settings: P. falciparum 3D7 in erythrocytes, SYBR Green DNA fluorescence, 72 h; at 28.5 µM (top of the series) unless noted
# Summary of the method: (§1)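 Erythrocytes infected with P. falciparum (0.3% parasitemia, 2.5% hematocrit) incubated with compounds 72 h at 37 C, 5% CO2. Lysis with saponin/Triton buffer containing SYBR Green I, overnight at room temperature in the dark; DNA fluorescence (485/535 nm) normalised to 0.29 uM artemisinin and DMSO.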
# [9] = qHTS profiling of the MIPE4 collection as inhibitors of Plasmodium falciparum (DD2) proliferation (AID 743345); settings: P. falciparum Dd2 in erythrocytes, SYBR Green DNA, 72 h; at 28.5 µM (top of the series) unless noted
# Summary of the method: as §1
# [10] = qHTS profiling of the MIPE4 collection as inhibitors of Plasmodium falciparum (HB3) proliferation (AID 743347);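 note: plate controls were DMSO vehicle wells for no effect and artemisinin wells for full effect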; settings: P. falciparum HB3 in erythrocytes, SYBR Green DNA, 72 h; at 28.5 µM (top of the series) unless noted
# Summary of the method: as §1
# Throughout, for efficacy: 0% is about no effect.
Structure (SMILES),efficacy [1],outcome [2],outcome [3],outcome [4],outcome [5],outcome [6],outcome [7],AC50 [5],AC50 [6],AC50 [2],AC50 [4],"parasite growth, % of DMSO control [8]","parasite growth remaining, % of DMSO control (lower = more inhibition) [9]","growth, % of control [10]"
Cc1onc(-c2c(Cl)cccc2Cl)c1C(=O)N[C@@H]1C(=O)N2[C@@H]1SC(C)(C)[C@@H]2C(=O)O,26.4% (inactive),inactive,inactive,inactive,inactive,inactive,inactive,,,,,,,
CN(C)CC[C@@H](c1ccc(Br)cc1)c1ccccn1,34.2% (inactive),inactive,inactive,inactive,,inactive,inactive,39.8 µM (active),,,,,,
CC(=O)O[C@]1(C(C)=O)CC[C@H]2[C@@H]3C=C(C)C4=CC(=O)CC[C@]4(C)[C@H]3CC[C@@]21C,20% (inactive),inactive,inactive,inactive,inactive,inactive,inactive,,,,,,,
CC(=O)[C@]1(O)Cc2c(O)c3c(c(O)c2[C@@H](O[C@H]2C[C@H](N)[C@H](O)[C@H](C)O2)C1)C(=O)c1ccccc1C3=O,27.8% (inactive),inactive,inactive,inactive,,,inactive,14.1 µM (active),12.6 µM (active),,,,,
CN(C)c1nc(N(C)C)nc(N(C)C)n1,14.8% (inactive),inactive,inactive,inactive,inactive,inactive,inactive,,,,,,,
CC1(C)O[C@@H]2[C@@H](CO[C@@]3(COS(N)(=O)=O)OC(C)(C)O[C@@H]23)O1,-13.6% (inactive),inactive,inactive,inactive,inactive,inactive,inactive,,,,,,,
NC1[C@H]2CN(c3nc4c(cc3F)c(=O)c(C(=O)O)cn4-c3ccc(F)cc3F)C[C@@H]12 (stereo not given in full),-13.1% (inactive),inactive,inactive,inactive,inactive,inactive,inactive,,,,,,,
CNC(=O)c1cc(Oc2ccc(NC(=O)Nc3ccc(Cl)c(C(F)(F)F)c3)cc2)ccn1,20.4% (inactive),inactive,inactive,inactive,,inactive,inactive,39.8 µM (active),,,,,,
C#Cc1cccc(Nc2ncnc3cc(OCCOC)c(OCCOC)cc23)c1,-13.7% (inactive),inactive,inactive,inactive,inactive,inactive,inactive,,,,,,,
COc1cc(C(=O)NCc2ccc(OCCN(C)C)cc2)cc(OC)c1OC,33.3% (inactive),inactive,inactive,inactive,inactive,inactive,inactive,,,,,,,
CC(C)NCC(O)c1ccc(O)c(O)c1 (stereo not given),-9.56% (inactive),inactive,inactive,inactive,inactive,inactive,inactive,,,,,,,
CC[C@H](C)C(=O)O[C@H]1C[C@@H](C)C=C2C=C[C@H](C)[C@H](CC[C@@H]3C[C@@H](O)CC(=O)O3)[C@H]21,16.1% (inactive),inactive,inactive,inactive,inactive,inactive,inactive,,,,,,,
O=C(c1ccccc1)c1ccc2n1CCC2C(=O)O (stereo not given),22% (inactive),inactive,inactive,inactive,inactive,inactive,inactive,,,,,,,
CCC(C)n1ncn(-c2ccc(N3CCN(c4ccc(OC[C@H]5CO[C@](Cn6cncn6)(c6ccc(Cl)cc6Cl)O5)cc4)CC3)cc2)c1=O (stereo not given in full),13.1% (inactive),,inactive,,inactive,inactive,inactive,,,5.01 µM (active),2 µM (active),,,
CCCN[C@H]1CCc2nc(N)sc2C1,-13.1% (inactive),inactive,inactive,inactive,inactive,inactive,inactive,,,,,,,
CCN(CCO)CCCC(C)Nc1ccnc2cc(Cl)ccc12 (stereo not given),21.3% (inactive),inactive,inactive,inactive,,,inactive,1.12 µM (active),1.41 µM (active),,,,,
Nc1ccc(O)c(C(=O)O)c1,18.3% (inactive),inactive,inactive,inactive,,inactive,inactive,28.2 µM (active),,,,,,
CCC1=C[C@@H]2CN(C1)Cc1c([nH]c3ccccc13)[C@@](C(=O)OC)(c1cc3c(cc1OC)N(C)[C@H]1[C@@](O)(C(=O)OC)[C@H](OC(C)=O)[C@]4(CC)C=CCN5CC[C@]31[C@@H]54)C2,-100% (inactive),,inactive,inactive,,,inactive,7.94 µM (active),2.51 µM (active),0.112 µM (active),,,,
CCn1cc(C(=O)O)c(=O)c2cc(F)c(N3CCNCC3)cc21,-31.6% (inactive),inactive,inactive,inactive,inactive,inactive,inactive,,,,,48%,60.2%,82.1%
CCN(C)C(=O)Oc1cccc([C@H](C)N(C)C)c1,11.7% (inactive),inactive,inactive,inactive,inactive,inactive,inactive,,,,,92%,,82.1%
O=C(O)CCNC(=O)c1ccc(N=Nc2ccc(O)c(C(=O)O)c2)cc1,-11.9% (inactive),inactive,inactive,inactive,inactive,inactive,inactive,,,,,,,
C#C[C@]1(O)CC[C@H]2[C@@H]3CCC4=Cc5oncc5C[C@]4(C)[C@H]3CC[C@@]21C,22.7% (inactive),inactive,inactive,inactive,,,inactive,7.94 µM (active),6.31 µM (active),,,,,
COC(c1ccccc1)(c1ccccc1)[C@H](Oc1nc(C)cc(C)n1)C(=O)O,-17.9% (inactive),inactive,inactive,inactive,inactive,inactive,inactive,,,,,,,
Nc1nc(F)nc2c1ncn2[C@@H]1O[C@H](CO)[C@@H](O)[C@@H]1O,16.7% (inactive),inactive,inactive,inactive,inactive,inactive,inactive,,,,,31%,,81.8%
